Experimental data taken from PubChem BioAssay (NCATS).
Inconclusive results are not listed. The source made the active and inactive calls. Unless noted, calls follow the shape of the dose curve; as a rule, active = well fitted curve in the direction sought with a large enough effect; inconclusive = small, poorly fitted or top-dose-only effect, or another doubt; inactive = no such curve, though single readings can be large; an effect the other way counts as inactive or inconclusive.

Key:
[1] = molecular target: Peroxisome proliferator-activated receptor gamma (Homo sapiens) (UniProt P37231); experiment: qHTS assay for small molecule agonists of peroxisome proliferator-activated receptor gamma signaling (AID 588536; active = well fitted curve in the direction sought with a large enough effect in the signal ratio, with a control signal flat, not every such curve was filed as active; the % refers to the signal ratio;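 also: 0% = DMSO basal wells and 100% = rosiglitazone at 2 µM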)
Summary of the method: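 Beta-lactamase reporter read-out: CCF4 fluorescence (ex 405, em 460/530 nm) after 2 h at RT. HEK293 GeneBLAzer cells were treated for 16 h at 37 C. Hill fits gave EC50 and efficacy versus 2 uM rosiglitazone (100%) and DMSO (0%).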

[2] = molecular target: Peroxisome proliferator-activated receptor gamma (Homo sapiens) (UniProt P37231); experiment: qHTS assay for small molecule antagonists of peroxisome proliferator-activated receptor gamma signaling (AID 588537; active = well fitted inhibition curve with a large enough effect in the signal ratio, with a control signal flat, not every such curve was filed as active; the % refers to the signal ratio;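 also: reporter cells co-stimulated with 50 nM rosiglitazone agonist during compound treatment; % of control where 0% means no effect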)
Summary of the method: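 Fluorescence at 460 and 530 nm (405 nm excitation) reported beta-lactamase cleavage of CCF4 after 2 h room-temperature loading. HEK293 reporter cells in 1% charcoal/dextran-treated FBS had received compound and rosiglitazone for 16 h.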

[3] = qHTS assay for small molecule agonists of retinoid X receptor alpha signaling (AID 588544; calls by dose curve;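 as to activation: 0% = DMSO basal wells and 100% = reference agonist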); settings: HEK293T RXRa-UAS-bla, beta-lactamase reporter, 18 h; 530 nm emission
[4] = molecular target: Retinoic acid receptor RXR-alpha (Homo sapiens) (UniProt P19793); experiment: as above
[5] = molecular target: Thyroid hormone receptor beta (Homo sapiens) (UniProt P10828); experiment: qHTS assay for small molecule agonists of thyroid hormone receptor beta signaling (AID 588545; calls by dose curve;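 also: 0% = DMSO only and 100% = 10 nM T3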)
Summary of the method: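 Stimulation of a TR-driven beta-lactamase reporter was quantified in GripTite HEK 293 cells. Compound series ran for 18 hrs; curves were normalized to T3 and DMSO controls and fitted to yield EC50.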

[6] = qHTS assay for small molecule antagonists of retinoid X receptor alpha signaling (AID 588546; active = well fitted inhibition curve with a large enough effect in the signal ratio, with a control signal flat, not every such curve was filed as active; the % refers to the signal ratio;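 also: cells stimulated with 9-cis-retinoic acid as agonist; % is scaled to controls: 0 for no effect and ±100 for the full control effect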); settings: HEK293T RXRa-UAS-bla, beta-lactamase ratio, antagonist mode; measured here: W530 green channel, cytotoxicity proxy
Summary of the method: (§1)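 Beta-lactamase reporter inhibition, read as CCF4 fluorescence ratio (ex 405, em 460/530 nm) after 2 h at RT. HEK293T UAS-bla cells, 2500/well, were stimulated with 9-cis-RA at 500 or 100 nM final alongside test compound for 18 h at 37 C.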

[7] = molecular target: Retinoic acid receptor RXR-alpha (Homo sapiens) (UniProt P19793); experiment: as above; settings: HEK293T RXRa-UAS-bla, beta-lactamase ratio, antagonist mode
Summary of the method: as §1

[8] = qHTS assay for small molecule activators of the p53 signaling pathway (AID 651743; active = well fitted activation curve with a large enough effect in the signal ratio, not every such curve was filed as active; the % refers to the signal ratio; also: series mostly up to about 92 µM; % of control where 0% means no effect); settings: HCT-116 p53RE-bla, beta-lactamase FRET ratio, 16 h; activation: stronger effect = higher value
Summary of the method: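 Following 16 hours of compound exposure at 37 C, HCT-116 cells bearing the p53RE-bla reporter were loaded with LiveBLAzer B/G FRET substrate for 2 hours at room temperature and fluorescence intensity was recorded.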

[9] = qHTS assay for small molecule activators of the nuclear factor-kappa B (NF-kB) signaling pathway (AID 651749; active = well fitted activation curve with a large enough effect in the signal ratio; the % refers to the signal ratio; also: series mostly up to about 77 µM; % of control where 0% means no effect); settings: NF-kB-bla ME-180 cells, beta-lactamase FRET ratio, 16 h; activation: stronger effect = higher value
Summary of the method: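 In this qHTS format, compounds acting as activators increase NF-kB-driven beta-lactamase in ME-180 cells, measured as disrupted FRET after 16 hr exposure at 37C and 5% CO2.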

[10] = qHTS assay for environmental chemicals that activate the Aryl hydrocarbon Receptor (AhR) signaling pathway (AID 651777); settings: 1A2-DRE human hepatoma cells, luciferase, 24 h; activation: stronger effect = higher value; also: % of control where 0% means no effect; nearly all actives have a fitted effect of over 15% in size
Summary of the method: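 Human hepatoma 1A2-DRE cells, stably carrying a dioxin response element and CYP1A2 promoter driving luciferase, were exposed to compounds for 24 hr at 37 C and 5% CO2. Luciferase signal was then read after 30 min One-Glo at room temperature.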

[11] = molecular target: Peroxisome proliferator-activated receptor alpha (Homo sapiens) (UniProt Q07869); experiment: qHTS assay for small molecule agonists of the peroxisome proliferator-activated receptor alpha (PPARalpha) signaling pathway (AID 651778); settings: PathHunter PPARalpha complementation, chemiluminescence, 6 h; max response: stronger effect = higher value; also: % of control where 0% means no effect
Summary of the method: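 Enzyme-fragment complementation assay in which ligand-bound PPARalpha translocates and forms an active enzyme that generates chemiluminescence. Cells were plated overnight, exposed to compound for 6 hr at 37 C, and then given detection reagent for 60 min at room temperature.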

[12] = qHTS assay for small molecule agonists of the antioxidant response element (ARE) signaling pathway measured by Nrf2-dependant transcriptional activity (AID 720636; active = well fitted curve in the direction sought with a large enough effect in the repeat runs; an effect the other way counts as inactive or inconclusive; also: % of control where 0% means no effect)
Summary of the method: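 ARE-luc HepG2 cells carrying an Nrf2-responsive luciferase reporter were plated in medium with 1% dialyzed FBS, left 6 hr at 37 C to attach, then exposed to compound for 16 hr. Luciferase luminescence was read after ONE-Glo addition.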

[13] = qHTS assay for small molecule agonists of the antioxidant response element (ARE) signaling pathway measured by Nrf2-dependant transcriptional activity - cell viability counter screen (AID 720653; active = well fitted curve in the direction sought with a large enough effect in the repeat runs; an effect the other way counts as inactive or inconclusive; also: potency is read from the fitted curve at half-maximal effect; as to max response: % is scaled to controls: 0 for no effect and ±100 for the full control effect); settings: ARE-bla HepG2 viability, CellTiter-Glo ATP luminescence, 16 h; max response: stronger effect = lower value
Summary of the method: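 ARE-bla HepG2 cells treated with compounds for 16 h at 37C; this counter screen measures viability as intracellular ATP by CellTiter-Glo luminescence after 30 min at room temperature.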

[14] = qHTS assay for cell viability of HEK293 cells (AID 743288); settings: ATP luminescence (CellTiter-Glo), 18 h; max response: stronger effect = lower value; also: % is scaled to controls: 0 for no effect and ±100 for the full control effect; nearly all actives have a fitted effect of over 50% in size
Summary of the method: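 HEK293, 18 h, 37 C, ATP luminescence. Cells at 2,000/well were allowed at least 5 h to settle before dosing; CellTiter-Glo developed 30 min at RT.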

[15] = qHTS assay for cell viability of the p53RE-bla HCT-116 cell line (AID 743292); also: nearly all actives have a fitted effect of over 55% in size; also: potency is read from the fitted curve at half-maximal effect
Summary of the method: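 CellSensor p53RE-bla HCT-116 cells, 4,000/well, preincubated 5 h at 37 C, then exposed to compounds in DMSO for 16 h at 37 C. Viability read as CellTiter-Glo luminescence (intracellular ATP) after 30 min at room temperature.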

[16] = molecular target: Nuclear receptor subfamily 1 group I member 2 (Rattus norvegicus) (UniProt Q9R1A7); experiment: qHTS assay for small molecule activators of the rat pregnane X receptor (rPXR) signaling pathway (AID 651751; call rule not given here; also: 0% is about no effect); settings: rPXR reporter cells, luciferase (One-Glo), 24 h
[17] = molecular target: Glucocorticoid receptor (Homo sapiens) (UniProt P04150); experiment: qHTS assay for small molecule agonists of glucocorticoid receptor signaling (AID 588532; active = well fitted curve in the direction sought with a large enough effect in the signal ratio, with a control signal flat; the % refers to the signal ratio;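 also: 100% = dexamethasone at 0.1 µM and 0% = DMSO only wells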); settings: HeLa MMTV-bla, beta-lactamase ratio, agonist, 18 h; stronger effect = higher value; percent of dexamethasone control, DMSO zero
Summary of the method: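 HeLa GRE-bla reporter cells; 18 h compound exposure at 37 C; 2 h CCF4 loading at room temperature; fluorescence at 460 and 530 nm; EC50 by Hill equation.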

[18] = molecular target: Thyroid hormone receptor beta (Homo sapiens) (UniProt P10828); experiment: qHTS assay for small molecule antagonists of thyroid hormone receptor beta signaling (AID 588547; active = well fitted inhibition curve with a large enough effect in the signal ratio, with a control signal flat, not every such curve was filed as active; the % refers to the signal ratio;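 also: cells stimulated with 0.4 nM T3 agonist during compound exposure; series mostly up to about 77 µM; % is scaled to controls: 0 for no effect and ±100 for the full control effect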); settings: TR-UAS-bla HEK293, beta-lactamase ratio, antagonist mode, 18 h
Summary of the method: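 TR-UAS-bla GripTite HEK293 cells in 2% charcoal/dextran FBS medium; compounds 0.59 nM to 92 uM with T3 at 0.4nM final, 18 h at 37 C. Beta-lactamase read by CCF4 fluorescence (460/530 nm); Hill fits gave IC50 and efficacy.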

[19] = qHTS assay for small molecule activators of the human pregnane X receptor (PXR) signaling pathway (AID 720659; call rule not given here; also: 0% is about no effect)
[20] = qHTS assay for small molecule antagonists of peroxisome proliferator-activated receptor delta signaling (AID 588535); settings: HEK293T PPARd-UAS-bla, beta-lactamase FRET ratio, 18 h; 460 nm channel;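 also: cells co-treated with a PPAR-delta agonist as stimulator during compound exposure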
Summary of the method: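 Fluorescence from CCF4-loaded GeneBLAzer PPAR-delta-UAS-bla HEK293T cells (2 hrs RT loading) quantified reporter inhibition after an 18 hr, 37 C compound exposure across a titration.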

Chain of Retinoic acid receptor RXR-alpha (Homo sapiens) (P19793 whole entry, looked up): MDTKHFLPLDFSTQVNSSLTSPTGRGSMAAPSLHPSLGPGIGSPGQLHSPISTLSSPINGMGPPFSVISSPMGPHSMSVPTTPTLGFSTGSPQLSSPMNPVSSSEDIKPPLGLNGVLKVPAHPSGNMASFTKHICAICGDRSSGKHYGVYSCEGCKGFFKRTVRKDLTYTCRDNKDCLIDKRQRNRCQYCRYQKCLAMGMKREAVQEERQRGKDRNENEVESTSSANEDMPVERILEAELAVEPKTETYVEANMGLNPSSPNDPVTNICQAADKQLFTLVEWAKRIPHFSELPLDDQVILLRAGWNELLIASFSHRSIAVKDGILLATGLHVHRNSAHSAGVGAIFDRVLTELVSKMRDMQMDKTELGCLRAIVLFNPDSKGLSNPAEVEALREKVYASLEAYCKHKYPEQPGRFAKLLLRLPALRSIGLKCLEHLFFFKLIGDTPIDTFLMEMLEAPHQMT
Chain of Nuclear receptor subfamily 1 group I member 2 (Rattus norvegicus) (Q9R1A7 whole entry, looked up): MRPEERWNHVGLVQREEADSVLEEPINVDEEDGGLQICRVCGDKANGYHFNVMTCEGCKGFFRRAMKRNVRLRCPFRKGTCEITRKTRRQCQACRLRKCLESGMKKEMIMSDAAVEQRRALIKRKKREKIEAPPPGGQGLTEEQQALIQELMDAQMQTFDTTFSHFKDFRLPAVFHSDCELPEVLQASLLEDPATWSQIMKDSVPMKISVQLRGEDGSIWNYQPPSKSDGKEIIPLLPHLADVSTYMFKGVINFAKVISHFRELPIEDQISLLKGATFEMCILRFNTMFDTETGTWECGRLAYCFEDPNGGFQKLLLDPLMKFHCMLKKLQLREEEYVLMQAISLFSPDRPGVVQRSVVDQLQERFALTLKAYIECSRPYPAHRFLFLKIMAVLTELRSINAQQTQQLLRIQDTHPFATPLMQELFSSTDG
Chain of Peroxisome proliferator-activated receptor alpha (Homo sapiens) (Q07869 whole entry, looked up, the tested form may be a part): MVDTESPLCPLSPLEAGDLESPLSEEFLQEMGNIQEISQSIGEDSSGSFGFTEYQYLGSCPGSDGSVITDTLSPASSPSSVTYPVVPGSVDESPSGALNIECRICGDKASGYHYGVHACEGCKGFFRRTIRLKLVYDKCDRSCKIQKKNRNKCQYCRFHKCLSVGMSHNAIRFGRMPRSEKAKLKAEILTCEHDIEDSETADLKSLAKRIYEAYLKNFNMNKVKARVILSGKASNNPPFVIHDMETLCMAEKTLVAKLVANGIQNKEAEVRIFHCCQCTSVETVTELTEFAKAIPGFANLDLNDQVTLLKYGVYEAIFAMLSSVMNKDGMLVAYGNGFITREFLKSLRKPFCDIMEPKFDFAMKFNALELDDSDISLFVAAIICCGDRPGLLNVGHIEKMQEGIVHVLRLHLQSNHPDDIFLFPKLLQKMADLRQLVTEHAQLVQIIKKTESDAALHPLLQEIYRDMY
Chain of Peroxisome proliferator-activated receptor gamma (Homo sapiens) (P37231 whole entry, looked up): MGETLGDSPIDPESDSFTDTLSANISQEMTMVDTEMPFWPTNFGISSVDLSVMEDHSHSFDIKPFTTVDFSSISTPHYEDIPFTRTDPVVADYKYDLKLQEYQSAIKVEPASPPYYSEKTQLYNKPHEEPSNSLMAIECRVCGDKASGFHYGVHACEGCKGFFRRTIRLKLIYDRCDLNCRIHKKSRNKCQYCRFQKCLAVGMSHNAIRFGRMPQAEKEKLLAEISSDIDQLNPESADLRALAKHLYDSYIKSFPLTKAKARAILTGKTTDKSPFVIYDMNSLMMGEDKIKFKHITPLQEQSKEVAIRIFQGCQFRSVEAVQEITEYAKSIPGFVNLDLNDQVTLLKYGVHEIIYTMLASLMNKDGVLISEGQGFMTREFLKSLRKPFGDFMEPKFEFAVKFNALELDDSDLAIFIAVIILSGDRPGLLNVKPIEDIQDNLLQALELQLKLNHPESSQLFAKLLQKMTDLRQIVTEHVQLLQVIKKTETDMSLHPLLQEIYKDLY
Chain of Thyroid hormone receptor beta (Homo sapiens) (P10828 whole entry, looked up): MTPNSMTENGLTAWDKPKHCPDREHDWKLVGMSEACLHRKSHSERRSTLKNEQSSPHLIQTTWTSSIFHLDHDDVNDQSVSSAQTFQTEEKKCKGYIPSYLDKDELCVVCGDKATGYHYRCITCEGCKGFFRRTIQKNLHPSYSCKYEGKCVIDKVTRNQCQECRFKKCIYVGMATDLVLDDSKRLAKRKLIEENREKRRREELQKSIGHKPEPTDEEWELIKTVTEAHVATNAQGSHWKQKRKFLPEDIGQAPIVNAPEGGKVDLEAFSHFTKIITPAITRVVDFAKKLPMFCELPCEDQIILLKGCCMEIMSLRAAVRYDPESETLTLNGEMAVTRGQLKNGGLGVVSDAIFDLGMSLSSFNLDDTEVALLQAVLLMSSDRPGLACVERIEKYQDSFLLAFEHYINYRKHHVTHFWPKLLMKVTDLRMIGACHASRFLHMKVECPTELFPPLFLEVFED
Chain of Glucocorticoid receptor (Homo sapiens) (P04150 whole entry, looked up): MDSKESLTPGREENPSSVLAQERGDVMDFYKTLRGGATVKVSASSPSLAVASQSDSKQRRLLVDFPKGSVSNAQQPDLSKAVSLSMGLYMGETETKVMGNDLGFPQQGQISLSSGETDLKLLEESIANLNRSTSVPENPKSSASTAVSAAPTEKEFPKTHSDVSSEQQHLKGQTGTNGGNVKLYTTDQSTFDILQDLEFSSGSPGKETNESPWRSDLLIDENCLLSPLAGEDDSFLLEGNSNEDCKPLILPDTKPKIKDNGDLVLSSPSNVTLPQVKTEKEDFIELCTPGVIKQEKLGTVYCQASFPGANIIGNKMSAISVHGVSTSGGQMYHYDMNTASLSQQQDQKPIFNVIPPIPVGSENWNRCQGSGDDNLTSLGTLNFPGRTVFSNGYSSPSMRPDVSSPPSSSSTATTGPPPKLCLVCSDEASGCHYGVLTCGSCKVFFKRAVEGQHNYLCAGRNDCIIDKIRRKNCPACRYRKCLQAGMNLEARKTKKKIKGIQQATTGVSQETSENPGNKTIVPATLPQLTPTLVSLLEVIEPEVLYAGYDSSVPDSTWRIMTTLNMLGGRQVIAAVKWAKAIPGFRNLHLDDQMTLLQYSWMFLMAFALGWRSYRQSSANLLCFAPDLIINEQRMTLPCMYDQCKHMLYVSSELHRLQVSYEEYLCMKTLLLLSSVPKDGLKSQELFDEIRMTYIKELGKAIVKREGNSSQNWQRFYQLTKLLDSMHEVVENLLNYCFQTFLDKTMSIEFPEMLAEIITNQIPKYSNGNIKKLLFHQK

COC(=O)c1ccc(C(=O)OC)cc1
-0.742%: max response [6]
inactive: outcome [1] | Potency [2] | Potency [4] | Potency [5] | max response [7] -16.3% | activation [8] -5.18% | activation [9] -0.624% | activation [10] 2.27% | max response [11] -0.437% | Potency [12] | max response [13] -4.69% | max response [14] -3.92% | Potency [15] | max response [16] 2.11%
-4.51%: max response [3]

CC(C)(C)c1ccc(O)c(C(C)(C)C)c1
-6.68%: max response [6]
inactive: activation [17] -9.25% | outcome [1] | Potency [2] | Potency [4] | Potency [5] | max response [7] -3.49% | activity change % (negative = inhibition) [18] 5.44% | activation [8] 1.63% | activation [9] -1.75% | activation [10] 0.859% | max response [11] 8.37% | Potency [12] | max response [13] -2.61% | max response [14] -8.41% | Potency [15] | max response [16] 6.32%
-10.9%: max response [3]

C[Si](C)(C)N[Si](C)(C)C
-10.7%: max response [6]
inactive: activation [17] -9.44% | outcome [1] | Potency [2] | Potency [4] | Potency [5] | activity change % (negative = inhibition) [18] -1.93% | activation [8] 1.4% | activation [10] 1.22% | max response [11] -0.0059% | Potency [12] | max response [14] -5.89% | Potency [15]
-0.733%: max response [3]

COc1ccc(OC)c(OC)c1
-0.39%: max response [3]
inactive: activation [17] 0.211% | outcome [1] | Potency [2] | Potency [4] | Potency [5] | max response [7] 2.37% | activity change % (negative = inhibition) [18] 7.13% | activation [10] 0.552% | max response [11] 0.14% | Potency [12] | max response [14] -1.79% | max response [16] 3.06% | outcome [19]
-10%: max response [6]

CN(C)c1nc(=O)n(C2CCC(O)CC2)c(=O)n1C (stereo not drawn)
20.4%: max response [20]
-9.86%: max response [3]
inactive: activation [17] 6.12% | outcome [1] | Potency [2] | Potency [4] | Potency [5] | activity change % (negative = inhibition) [18] 11.1% | activation [8] 2.9% | activation [9] -0.848% | activation [10] -0.637% | max response [11] -3.35% | Potency [12] | max response [13] 6.16% | max response [14] -7.57% | Potency [15] | max response [16] -1.79% | outcome [19]

CSc1ccc(Cl)cc1
18.6%: max response [6]
8.86%: max response [3]
24.7%: max response [20]
inactive: activation [17] -2.12% | outcome [1] | Potency [2] | Potency [4] | Potency [5] | max response [7] -2.56% | activation [9] -1.66% | activation [10] -3.53% | max response [11] -0.0243% | Potency [12] | max response [14] -19.5% | Potency [15] | max response [16] -1.44% | outcome [19]

CCCOC(=O)c1ccc(C(=O)OCCC)nc1
inactive: activation [17] -11.2% | outcome [1] | Potency [2] | max response [7] -17.9% | activation [9] 1.57% | activation [10] -2.64% | max response [11] -0.236% | Potency [12] | max response [13] 22.4% | max response [14] -23.4% | max response [16] -3.51% | outcome [19]
6.56%: max response [6]

CCC(=O)C1C(=O)CC(C(=O)O)CC1=O (stereo not drawn)
-10.4%: max response [3]
inactive: activation [17] 6.99% | outcome [1] | Potency [2] | Potency [4] | Potency [5] | activation [9] 0.776% | activation [10] -0.512% | max response [11] 1.2% | Potency [12] | max response [13] 14.2% | max response [14] 6.24% | max response [16] -8.49% | outcome [19]

CCOC(=O)CCCCCCCCC(=O)OCC
inactive: outcome [1] | Potency [2] | Potency [4] | Potency [5] | activation [8] -5.93% | activation [10] 0.108% | max response [11] -3.28% | Potency [12] | max response [13] -13.4% | max response [14] -4.17% | Potency [15] | max response [16] 2.58% | outcome [19]
3.8%: max response [3]
-7.52%: max response [6]

NCCCCCCCCCCC(=O)O
inactive: outcome [1] | Potency [2] | Potency [4] | activity change % (negative = inhibition) [18] -1.93% | activation [8] 0.322% | activation [9] -0.282% | activation [10] 6.19% | max response [11] -1.64% | max response [13] -2.31% | max response [14] -12% | Potency [15] | max response [16] 1.01%
-7.72%: max response [3]
0.715%: max response [20]

COc1ccccc1NC(=O)CC(C)=O
inactive: outcome [1] | activity change % (negative = inhibition) [18] -1.32% | activation [8] -7.86% | activation [9] -0.04% | activation [10] 6.41% | max response [11] 0.153% | Potency [12] | max response [13] 2.57% | max response [14] -19.2% | max response [16] 5.67%
49.4%: max response [20]
7.64%: max response [6]

CO/N=C1\C[C@]2(C[C@@H]3C[C@@H](C/C=C(\C)C[C@@H](C)/C=C/C=C4\CO[C@@H]5[C@H](O)C(C)=C[C@@H](C(=O)O3)[C@]45O)O2)O[C@H](/C(C)=C/C(C)C)[C@H]1C
inactive: activation [10] 0.384% | Potency [12]
active: Potency [13] 44.7 µM | Potency [15] 28.2 µM

O=C(O)C(Oc1ccc(Cl)cc1)Oc1ccc(Cl)cc1
4.78%: max response [3]
-2.46%: max response [20]
inactive: activation [17] -6.89% | Potency [4] | Potency [5] | max response [7] -10.5% | activity change % (negative = inhibition) [18] -5.07% | activation [8] 2.64% | activation [9] 0.776% | activation [10] -1.04% | max response [11] 4.93% | Potency [12] | max response [13] -5.82% | max response [14] -2.57% | Potency [15] | max response [16] -9.92% | outcome [19]
-7.28%: max response [6]
